# Records with an inconclusive call do not appear. Entries that show only a call come without a potency. The source made the active and inactive calls. Calls come from the whole dose curve; as a rule, active = well fitted cell-killing curve with a large enough effect in the repeat runs; inconclusive = weak or mixed curves, or effect the other way; inactive = flat fitted curve, though single readings scatter.
# Experiments:
# [1] = cAMP Responsive Elements (CRE) small molecule antagonists, cell-based qHTS assay: qHTS cell viability counter screen (AID 2060913); note: nearly all actives have a fitted effect of over 40% in size; note: potency is the fitted concentration of half-maximal effect
# Summary of the method: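 CRE-bla HEK293T cells were seeded in assay medium with 10% dialyzed FBS, incubated 18 hrs at 37 C, then exposed to compounds plus 0.25 uM final NKH477 for 3 hrs. Viability was read by CellTiter-Glo luminescence after 30 min, in the same wells.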
# [2] = cAMP Responsive Elements (CRE) small molecule agonists, cell-based qHTS assay: qHTS cell viability counter screen (AID 2060914);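 note: viability read after 3 h of compound exposure; nearly all actives have a fitted effect of over 50% in size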
# Summary of the method: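 Cytotoxicity counter screen multiplexed with the CRE-bla reporter assay in HEK 293T cells: 3 h compound exposure at 37 °C, followed by CellTiter-Glo luminescence measured in the same wells.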
SMILES,Potency [1],Potency [2]
Cc1cccc(N)c1,inactive,inactive
CCOP(=S)(OCC)SCn1nnc2ccccc2c1=O,inactive,inactive
COC(=O)C(c1ccccc1)C1CCCCN1 (stereo unspecified),inactive,inactive
CNC(=O)O/N=C(\C)SC,inactive,inactive
c1ccc(CN2CCNCC2)cc1,inactive,inactive
COc1c(C(C)(C)C)cc([N+](=O)[O-])c(C)c1[N+](=O)[O-],inactive,inactive
BrCC(Br)c1ccccc1 (stereo unspecified),inactive,inactive
CC(Oc1ccc(Oc2ncc(C(F)(F)F)cc2Cl)cc1)C(=O)O (stereo unspecified),inactive,inactive
S=C=NCc1ccccc1,inactive,inactive
CCOC(C(=O)OCCN(C)C)(c1ccccc1)c1ccccc1,inactive,inactive
CC(C)CC#N,inactive,inactive
ClCCCCCCCl,inactive,inactive
Nc1ccc(Cl)c(Cl)c1,inactive,inactive
c1ccc(N2CCNCC2)cc1,inactive,inactive
FC(Cl)(Cl)Cl,inactive,inactive
O=C(CBr)c1ccc(O)cc1,inactive,inactive
CC1(C)[C@H](/C=C2\CCSC2=O)[C@@H]1C(=O)OCc1coc(Cc2ccccc2)c1,inactive,inactive
C[N+](C)(C)CCCl,inactive,inactive
C1CN2CCC1CC2,inactive,inactive
CCOc1cc(OP(=S)(OC)OC)nc(CC)n1,inactive,inactive

SMILES,Potency [1],Potency [2]
Cc1c(F)c(F)c(COC(=O)C2C(/C=C(\Cl)C(F)(F)F)C2(C)C)c(F)c1F (stereo unspecified),inactive,inactive
CNC(C)(C)Cc1ccccc1,inactive,inactive
CCC1(CC)C(=O)C=CNC1=O,inactive,inactive
CSc1nc(NC(C)C)nc(NC(C)C)n1,inactive,inactive
CC[C@@H](CO)NC(=O)[C@@H]1C=C2c3cccc4c3c(cn4C)C[C@H]2N(C)C1,inactive,inactive
OC(c1ccc(Cl)cc1)(c1cncnc1)c1ccccc1Cl (stereo unspecified),inactive,inactive
CCCCn1cc[n+](C)c1 (tested in a mixture with another compound),inactive,inactive
CC(C)[C@@H](C(=O)O[C@@H](C#N)c1cccc(Oc2ccccc2)c1)c1ccc(Cl)cc1,inactive,inactive
Clc1ccccc1,inactive,inactive
CCNc1nc(NC(C)C)nc(OC)n1,inactive,inactive
O=Cc1ccc2c(c1)OCO2,inactive,inactive
NNC(=S)NN,inactive,inactive
O=C(O)CC(O)(CC(=O)O)C(=O)O,inactive,inactive
O=C(O)c1ccccc1O,inactive,inactive
O=[N+]([O-])c1ccc(Cl)c(Cl)c1,inactive,inactive
COc1cc(C[C@@H](C)N)c(OC)cc1Br,inactive,inactive
NNCc1ccccc1,inactive,inactive
O=C(NC(=O)c1c(F)cccc1F)Nc1ccc(Cl)cc1,inactive,inactive
C[C@]12CCC(=O)C(O)=C1CC[C@@H]1[C@@H]2CC[C@]2(C)C(=O)CC[C@@H]12,inactive,inactive
COP(=O)(OC)SCn1c(=O)oc2cc(Cl)cnc21,inactive,inactive

SMILES,Potency [1],Potency [2]
CCNc1nc(Cl)nc(NC(C)(C)C#N)n1,inactive,inactive
CC(Cc1ccccc1)NCCn1cnc2c1c(=O)n(C)c(=O)n2C (stereo unspecified),inactive,inactive
CC(=O)[O-].CC(=O)[O-].O.O.[Cd+2],53.7 µM (active),inactive
COC(C)(C)C,inactive,inactive
ClSC(Cl)(Cl)Cl,inactive,inactive
c1ccc(OCC2CO2)cc1 (stereo unspecified),inactive,inactive
O=[N+]([O-])c1cc(Cl)c(Cl)c(Cl)c1,inactive,inactive
CCc1cc(C)cc(CC)c1-c1c(OC(=O)C(C)(C)C)n2n(c1=O)CCOCC2,inactive,inactive
CCBr,inactive,inactive
COc1cccc(C(=O)NN(C(=O)c2cc(C)cc(C)c2)C(C)(C)C)c1C,inactive,inactive
CC(=O)[C@H]1CC[C@H]2[C@@H]3CC[C@H]4C[C@](C)(O)CC[C@]4(C)[C@H]3CC[C@]12C,inactive,inactive
CC(C)(Cl)Cl,inactive,inactive
CC(C)Nc1ccc(Nc2ccccc2)cc1,50.8 µM (active),inactive
CCOCCOC(C)=O,inactive,inactive
CCC[N+]1(C)CCCCC1,inactive,inactive
Cc1ncsc1CCCl,inactive,inactive
C/C=C/CC#N,inactive,inactive
CC(Cc1ccc2c(c1)OCO2)NO (stereo unspecified),inactive,inactive
